Details in all cases: mRNA level, 48 h; actives raise or lower the signal
Read-out in assay [1]: Heat shock 70 kDa protein 1 (HSPA1A), gene 3303
The assay can be described thus: LTEA_HepaRG_HSPA1A: Life Technologies and Expression Analysis (LTEA) Assay for Heat shock 70 kDa protein 1 (HSPA1A) using HepaRG (AID 2283502). The procedure, abridged: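 HSPA1A induction in human HepaRG liver cells is measured after 48 h of chemical treatment (100 uM maximum, 0.5% DMSO vehicle). Expression comes from qRT-PCR normalized to endogenous controls.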

Read-out in assay [2]: Hypoxia-inducible factor 1-alpha (Homo sapiens) (UniProt Q16665)
The assay can be described thus: LTEA_HepaRG_HIF1A: Life Technologies and Expression Analysis (LTEA) Assay for Hypoxia-inducible factor 1 (HIF1A) Trancription factor using HepaRG (AID 2283503).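 Also: HIF1A transcript by TaqMan qRT-PCR normalized to ACTB GAPDH and POLR2A.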 The procedure, abridged:
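HepaRG, 48 h exposure, 8-pt half-log series from 100 uM, 0.5% DMSO vehicle, duplicates. Readout: HIF1A transcript by qRT-PCR (Fluidigm array), housekeeping-normalised. Bidirectional curve fit vs DMSO baseline.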

Read-out in assay [3]: 3-Hydroxy-3-Methylglutaryl-CoA Synthase 2 (HMGCS2), HMGCS2 (gene 3158)
In words: LTEA_HepaRG_HMGCS2: Life Technologies and Expression Analysis (LTEA) Assay for 3-Hydroxy-3-Methylglutaryl-CoA Synthase 2 (HMGCS2) using HepaRG (AID 2283504). The procedure, abridged:
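This steatosis marker was read as HMGCS2 mRNA change in HepaRG cells treated 48 h with up to 100 uM chemical. Normalisation used housekeeping genes; activity in either direction was fitted relative to 0.5% DMSO vehicle.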

Read-out in a further assay: HGF (gene 3082)
In words: LTEA_HepaRG_HGF: Life Technologies and Expression Analysis (LTEA) Assay for Hepatocyte Growth Facto (HGF) using HepaRG (AID 2283505). An outline of the steps: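 Using HepaRG monolayers kept in 0.5% DMSO, chemicals were tested in duplicate over eight half-log concentrations from 100 uM for 48 h. Endpoint: HGF mRNA change relative to DMSO, normalized to ACTB/GAPDH/POLR2A.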

Read-out in assay [4]: Insulin Like Growth Factor 1 (IGF1), IGF1 (gene 3479)
In words: LTEA_HepaRG_IGF1: Life Technologies and Expression Analysis (LTEA) Assay for Insulin Like Growth Factor 1 (IGF1) using HepaRG (AID 2283506). An outline of the steps: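 Using human HepaRG liver cells, IGF1 transcript induction or suppression is measured 48 h after dosing across eight concentrations capped at 100 uM. Values derive from bidirectional concentration-response fitting with DMSO as baseline.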

Read-out in assay [5]: Intercellular Adhesion Molecule 1 (ICAM1), ICAM1 (gene 3383)
The assay can be described thus: LTEA_HepaRG_ICAM1: Life Technologies and Expression Analysis (LTEA) Assay for Intercellular Adhesion Molecule 1 (ICAM1) using HepaRG (AID 2283507). An outline of the steps:
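Using the human liver line HepaRG, compounds are tested in duplicate over 48 h at concentrations up to 100 uM. Expression is determined by TaqMan qRT-PCR, normalized to endogenous controls, and analysed relative to 0.5% DMSO vehicle.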

Read-out in assay [6]: Insulin-like growth factor-binding protein 1 (IGFBP1), IGFBP1 (gene 3484)
In words: LTEA_HepaRG_IGFBP1: Life Technologies and Expression Analysis (LTEA) Assay for Insulin-like growth factor-binding protein 1 (IGFBP1) using HepaRG (AID 2283508). An outline of the steps:
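HepaRG, 48 h, 8 conc. (max 100 uM, half-log), duplicates, 0.5% DMSO. Readout: TaqMan qRT-PCR, ACTB/GAPDH/POLR2A normalisation. Fit: bidirectional vs DMSO.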

Read-out in assay [7]: Interleukin 6 (IL6), IL6 (gene 3569)
In words: LTEA_HepaRG_IL6: Life Technologies and Expression Analysis (LTEA) Assay for Interleukin 6 (IL6) using HepaRG (AID 2283509). An outline of the steps:
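HepaRG, ~100,000 cells/well, 48 h pre-culture; serum-free induction medium; cmpd 8-pt half-log from 100 uM, 0.5% DMSO, duplicate, 48 h. Lysis in RLT, TaqMan qRT-PCR; gain or loss vs DMSO.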

Read-out in assay [8]: Interleukin 6 Receptor (IL6R), IL6R (gene 3570)
In words: LTEA_HepaRG_IL6R: Life Technologies and Expression Analysis (LTEA) Assay for Interleukin 6 Receptor (IL6R) using HepaRG (AID 2283510). The procedure, abridged:
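Concentration-response in human liver HepaRG cells: eight concentrations from 100 uM downward by half-logs, 48 h exposure, 0.5% DMSO vehicle. IL6R mRNA change measured by qRT-PCR and fitted in both directions relative to vehicle.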

Read-out in assay [9]: Potassium channel subfamily K member 1 (KCNK1), KCNK1 (gene 3775)
In words: LTEA_HepaRG_KCNK1: Life Technologies and Expression Analysis (LTEA) Assay for Potassium channel subfamily K member 1 (KCNK1) using HepaRG (AID 2283511). An outline of the steps: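 Gain or loss of KCNK1 mRNA is the read-out, quantified by qRT-PCR against three housekeeping genes after 48 h chemical treatment of human HepaRG liver cells. Concentrations ran from 100 uM downward in half-log steps, vehicle 0.5% DMSO.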

Read-out in assay [10]: Keratin 19 (KRT19), KRT19 (gene 3880)
The assay can be described thus: LTEA_HepaRG_KRT19: Life Technologies and Expression Analysis (LTEA) Assay for Keratin 19 (KRT19) using HepaRG (AID 2283512). An outline of the steps:
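Readout is qRT-PCR of KRT19 mRNA, normalized to ACTB, GAPDH and POLR2A, from HepaRG cells treated 48 h with eight-point half-log dilutions topping at 100 uM. Activity in either direction is scored relative to 0.5% DMSO vehicle.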

Read-out in assay [11]: JUN Transcription Factor, JUN (gene 3725)
In words: LTEA_HepaRG_JUN: Life Technologies and Expression Analysis (LTEA) Assay for JUN Transcription Factor using HepaRG (AID 2283513). The procedure, abridged: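 Human HepaRG liver cells receive test chemicals in 0.5% DMSO for 48 h across an eight-point range topping at 100 uM. Expression changes in JUN are scored in both directions against the DMSO vehicle.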

Read-out in assay [12]: Lipase C (LIPC), LIPC (gene 3990)
In words: LTEA_HepaRG_LIPC: Life Technologies and Expression Analysis (LTEA) Assay for Lipase C (LIPC) using HepaRG (AID 2283514). The procedure, abridged: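 Read-out is LIPC transcript level by TaqMan qRT-PCR, normalized to three housekeeping genes, after 48 h chemical treatment of human HepaRG liver cells. Curves span eight concentrations topping at 100 uM; activity in either direction scored relative to 0.5% DMSO.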

Read-out in assay [13]: Lipoprotein lipase (LPL), LPL (gene 4023)
In words: LTEA_HepaRG_LPL: Life Technologies and Expression Analysis (LTEA) Assay for Lipoprotein lipase (LPL) using HepaRG (AID 2283515). The procedure, abridged:
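Read-out is LPL transcript level by qRT-PCR, normalized to three housekeeping genes and fitted bidirectionally against the DMSO control. Human HepaRG cells received chemicals for 48 h at up to 100 uM.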

Read-out in assay [14]: MicroRNA 122 (MIR122), gene 406906
The assay can be described thus: LTEA_HepaRG_MIR122: Life Technologies and Expression Analysis (LTEA) Assay for MicroRNA 122 (MIR122) using HepaRG (AID 2283516). Also: the transcript read is the microRNA miR-122. The procedure, abridged:
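HepaRG, 48 h exposure, 8-pt half-log from 100 uM, 0.5% DMSO; TaqMan qRT-PCR; bidirectional fit vs DMSO.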

Read-out in assay [15]: matrix metalloproteinase-10 (MMP10), MMP10 (gene 4319)
The assay can be described thus: LTEA_HepaRG_MMP10: Life Technologies and Expression Analysis (LTEA) Assay for matrix metalloproteinase-10 (MMP10) using HepaRG (AID 2283517). The procedure, abridged: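 Gain or loss of MMP10 mRNA is fitted relative to the 0.5% DMSO vehicle. The human hepatic line HepaRG receives a 48-hour serum-free exposure, in duplicate, with a maximum concentration of 100 uM.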

Read-out in a further assay: MYC, MYC (gene 4609)
The assay can be described thus: LTEA_HepaRG_MYC: Life Technologies and Expression Analysis (LTEA) Assay for MYC using HepaRG (AID 2283518). The procedure, abridged: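 Expression changes were scored by TaqMan qRT-PCR with ACTB, GAPDH and POLR2A normalization. Cultures in serum-free induction medium received duplicate 8-point concentration series, highest 100 uM, for 48 h; DMSO (0.5%) served as baseline.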

Read-out in assay [16]: matrix metalloproteinase-3 (MMP3), MMP3 (gene 4314)
The assay can be described thus: LTEA_HepaRG_MMP3: Life Technologies and Expression Analysis (LTEA) Assay for matrix metalloproteinase-3 (MMP3) using HepaRG (AID 2283519). An outline of the steps:
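HepaRG, human; 48 h dosing, 8 conc. (max 100 uM, half-log), duplicate, 0.5% DMSO. Readout: MMP3 transcript by Fluidigm TaqMan qRT-PCR, ACTB/GAPDH/POLR2A-normalised. Gain or loss fitted vs DMSO.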

Read-out in assay [17]: Paternally Expressed 10 (PEG10), PEG10 (gene 23089)
In words: LTEA_HepaRG_PEG10: Life Technologies and Expression Analysis (LTEA) Assay for Paternally Expressed 10 (PEG10) using HepaRG (AID 2283520).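 Also: differentiated HepaRG human liver cells in serum-free induction medium with 0.5% DMSO; PEG10 transcript by qRT-PCR normalised to ACTB GAPDH and POLR2A.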 The procedure, abridged:
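Chemicals tested on HepaRG cells for 48 h, highest concentration 100 uM. PEG10 expression assessed by qRT-PCR relative to DMSO control.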

Read-out in assay [18]: Glutathione S-transferase M3 (GSTM3), GSTM3 (gene 2947)
In words: LTEA_HepaRG_GSTM3: Life Technologies and Expression Analysis (LTEA) Assay for Glutathione S-transferase M3 (GSTM3) using HepaRG (AID 2283501). The procedure, abridged: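 Expression of GSTM3 is determined by qRT-PCR in human liver HepaRG cells treated 48 h with an 8-point half-log range from 100 uM in 0.5% DMSO.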

Where “and” joins values, the source holds several entries; their conditions need not be identical. Identical values can stand only once. Some compounds were tested as several samples or in several runs, with calls that do not always agree. Calls of active or inactive are those of the source. The calls were made as follows: active = hit-call score of the fitted dose curve at least 0.9, where 1 is the maximum; inactive = score below 0.9.

Sequence of Hypoxia-inducible factor 1-alpha (Homo sapiens) (Q16665 whole entry, looked up): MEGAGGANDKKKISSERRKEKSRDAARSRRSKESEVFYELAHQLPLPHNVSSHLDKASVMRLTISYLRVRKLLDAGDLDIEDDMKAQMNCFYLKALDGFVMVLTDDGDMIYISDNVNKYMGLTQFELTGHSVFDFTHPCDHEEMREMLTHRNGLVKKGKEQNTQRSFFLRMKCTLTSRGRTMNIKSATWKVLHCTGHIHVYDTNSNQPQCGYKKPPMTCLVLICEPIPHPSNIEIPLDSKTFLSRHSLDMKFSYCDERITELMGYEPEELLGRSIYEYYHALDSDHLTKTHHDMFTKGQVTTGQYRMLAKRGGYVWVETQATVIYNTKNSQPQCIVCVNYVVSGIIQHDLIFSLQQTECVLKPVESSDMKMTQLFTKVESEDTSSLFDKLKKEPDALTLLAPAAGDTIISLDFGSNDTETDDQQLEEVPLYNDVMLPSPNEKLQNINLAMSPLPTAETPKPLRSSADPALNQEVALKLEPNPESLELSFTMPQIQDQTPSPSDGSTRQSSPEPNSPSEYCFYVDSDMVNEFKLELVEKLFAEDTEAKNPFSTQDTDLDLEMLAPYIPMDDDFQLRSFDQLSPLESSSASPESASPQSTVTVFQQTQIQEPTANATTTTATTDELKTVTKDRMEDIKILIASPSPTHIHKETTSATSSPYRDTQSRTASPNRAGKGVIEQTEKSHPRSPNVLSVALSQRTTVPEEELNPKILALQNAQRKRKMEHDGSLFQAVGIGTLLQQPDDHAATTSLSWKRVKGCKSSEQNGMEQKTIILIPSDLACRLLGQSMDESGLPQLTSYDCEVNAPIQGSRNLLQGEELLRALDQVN

Turning to `C=CCC1=C(C)[C@@H](OC(=O)[C@@H]2[C@@H](C=C(C)C)C2(C)C)CC1=O`, the compound was classed as inactive (in [1]; in assay [2]; in the assay with HGF (gene 3082); in assay [5]; in [6]; in [7]). The compound was called inactive in assay [8], in [9], in assay [10], in assay [11], in assay [13] and in assay [14]. Moreover, the outcome was “inactive” in assay [15]; “inactive” with MYC, MYC (gene 4609); “inactive” in assay [16]. The AC50 (usually the concentration at which the activity in the assay is half-maximal) in [3] is 50 µM (active); in [4], 50 µM (active); in assay [12] it was 81.5 µM (active); in [17], 22.6 µM (active).
For the compound `CO/C=C(/C(=O)OC)c1ccccc1Oc1cc(Oc2ccccc2C#N)ncn1`, the AC50 was 83.1 µM (active) in [18]; 83.4 µM (active) in assay [1]; 86.1 µM (active) in assay [2]; 77.1 µM (active) and 76.2 µM (active) and 72.6 µM (active) in [3]; 79.8 µM (active) and 62.8 µM (active) and 74 µM (active) in assay [4]; 83.5 µM (active) and 87.8 µM (active) and 88.9 µM (active) in assay [5]. Also, the AC50 is 63.6 µM (active) and 72.5 µM (active) and 76.7 µM (active) in assay [6]; 81.4 µM (active) and 80.9 µM (active) and 82.8 µM (active) in assay [7]; 61.1 µM (active) and 37.1 µM (active) and 50 µM (active) in assay [10]; 80.8 µM (active) and 75.3 µM (active) and 71.2 µM (active) in assay [12]; 82.4 µM (active) and 82.1 µM (active) and 85.2 µM (active) in assay [13]; 72 µM (active) and 83.7 µM (active) and 74.3 µM (active) in [14]. The AC50 in assay [15] is 81 µM (active) and 66.5 µM (active) and 34.6 µM (active); with MYC, MYC (gene 4609), 77.8 µM (active) and 90 µM (active) and 90.3 µM (active); in [16] it was 83.2 µM (active) and 79.1 µM (active) and 78.9 µM (active); in assay [17], 27.9 µM (active) and 26.6 µM (active) and 17.5 µM (active). Besides, the compound was classed as inactive (in assay [18]; in assay [1]; in assay [2]; in the assay with HGF (gene 3082); in assay [8]; in [9]). Moreover, the call in assay [11] was inactive.

The values are drawn from PubChem BioAssay (EPA / NIEHS).
